PubChem BioAssay (NCI)
About 83,000 compounds went through this panel and 20% of them were active in at least one assay; those are over-represented in the sample as a whole.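 Step 1: grow cells in 96-well plates. Step 2: add test compound at a single concentration. Step 3: incubate 48 h. Step 4: record percent growth.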 Activity calls are given as the source filed them. Rule for the calls: active = growth percent below 10; inactive = the rest.

Assays:
Test in all cases: NCI-60 one-dose screen, 48 h (100 = growth as untreated, 0 = no growth, -100 = all killed)
Conditions in all cases: 10 µM unless noted
[1] = tested on: T-47D breast
[2] = tested on: BT-549 breast
[3] = tested on: MDA-MB-435 melanoma
[4] = tested on: SW-620 colon
[5] = tested on: MCF7 breast
[6] = tested on: HCT-116 colon
[7] = tested on: HCC-2998 colon
[8] = tested on: KM12 colon
[9] = tested on: MDA-MB-468 breast

Measured: growth

COc1cc(CNC(=O)C[C@H](C)CCC=C(C)C)ccc1OCc1cn(-c2ccc(Cl)c(Cl)c2)nn1
inactive: [1] 33.6% | [2] 71.7% | [3] 91.3% | [4] 29.9% | [5] 49.6% | [6] 29.8% | [7] 93.5% | [8] 82.7% | [9] 55%

O=C(NN1C(=O)/C(=C/C=C/c2ccc([N+](=O)[O-])o2)SC1=S)c1ccc(O)cc1
active: [1] -53.4% | [2] -94% | [3] -91% | [4] -69.1% | [5] -54.4% | [6] -85.1% | [7] -92.6% | [8] -95.2% | [9] -77.3%

CCOc1ccccc1[C@H]1C(C(=O)c2ccc(Cl)cc2)C2(N[C@@H]1c1ccccc1)C(=O)Nc1ccccc12 (some centres not stated)
inactive: [1] 10% | [4] 21% | [8] 12.4%
active: [2] -35% | [3] -28.3% | [5] -9.52% | [6] 3.88% | [7] 6.07% | [9] -31.1%

OCCn1cc(-c2nc3ccc4[nH]ncc4c3c3c2CCCC3)cn1
active: [9] 3.83%
inactive: [1] 43.5% | [2] 30.5% | [3] 12.4% | [4] 21.6% | [5] 39.3% | [6] 24% | [7] 54% | [8] 18.8%

COc1cc(C=O)ccc1OC(=O)c1cc(-c2ccc(C)cc2)n(-c2ccc(S(C)(=O)=O)cc2)n1
inactive: [1] 105% | [2] 126% | [3] 104% | [4] 124% | [5] 88.4% | [6] 98.7% | [7] 118% | [8] 104% | [9] 124%

N#Cc1c(NC(=O)N2CCOCC2)n(-c2ccc(OC(F)(F)F)cc2)c2cc(F)ccc12
inactive: [1] 77.4% | [2] 139% | [3] 92.4% | [4] 110% | [5] 89% | [6] 80.5% | [7] 110% | [8] 92.5% | [9] 89.1%

COc1ccc(-c2nc3ccc(-c4nnc(SCc5ccccc5)o4)cc3[nH]2)cc1
active: [1] -41.9% | [2] -54% | [3] -29.5% | [4] 7.51% | [5] -20.2% | [6] -60.5% | [9] -23.8%
inactive: [7] 25.4% | [8] 16.5%

Cc1ccc(C2CC(c3ccc(NC(=O)Nc4ccccc4)cc3)=NN2c2ccc(S(C)(=O)=O)cc2)cc1 (configuration not stated)
active: [2] -32.8% | [3] -7.07% | [4] -42.6% | [5] -34.3% | [6] -36.5% | [7] -80.7% | [8] -2.32% | [9] -1.05%
inactive: [1] 11.9%

Cc1ccc(N=Nc2c(N)nn3c(-c4cc5cc(Br)ccc5oc4=O)ccnc23)cc1
inactive: [1] 56.4% | [2] 53% | [3] 113% | [4] 107% | [5] 51.1% | [6] 44.5% | [7] 87.1% | [8] 72.4% | [9] 73.5%

Cc1nn(-c2ccccc2)c2nc(C)n(C(=O)N/N=C/c3ccccc3)c(=O)c12
inactive: [1] 90.6% | [2] 101% | [3] 102% | [4] 101% | [5] 92.9% | [6] 102% | [7] 100% | [8] 99.4% | [9] 115%

COc1ccc(C(=O)NNC(=O)CSc2nc3sc4c(c3c(=O)n2-c2ccc(Cl)cc2)CCCC4)cc1
inactive: [1] 72.5% | [2] 34.5% | [3] 93.4% | [4] 88% | [5] 63.5% | [6] 72.7% | [7] 111% | [8] 98% | [9] 88.3%

Clc1ccc(-c2nc3c4c(-c5ccccc5)c(-c5ccccc5)n(Cc5ccccc5)c4ncn3n2)cc1
active: [1] 7.51% | [2] -28.4% | [3] 5.5% | [5] -2.7% | [6] 3.25% | [8] 9.06% | [9] -40.4%
inactive: [4] 12% | [7] 22.1%

CCCCCCCCCc1ccc(C(=O)Nc2cc(C)ccc2C(=O)OC)cc1
inactive: [1] 99.1% | [2] 129% | [3] 105% | [4] 99.7% | [5] 91.2% | [6] 96.7% | [7] 122% | [8] 105% | [9] 118%

N#Cc1c(-c2ccc(F)cc2)nc(SCc2ccc(F)cc2)nc1N1CCNCC1
inactive: [2] 82.7%
active: [1] -66.9% | [3] -84.7% | [4] -83.7% | [5] -90.5% | [6] -99.3% | [7] -91% | [8] -81.2% | [9] -72%

COc1cccc(/C=C/c2nc3ccccc3c(=O)n2CC(=O)Nc2ccccc2)c1
inactive: [1] 36.7% | [2] 43.9% | [3] 70.6% | [4] 51.1% | [5] 41.6% | [6] 35.7% | [7] 89.8% | [8] 94.2% | [9] 83.4%

O=C1CC(c2ccc(I)cc2)OC2C=Cc3ccccc3C12 (configuration not stated)
inactive: [1] 87.8% | [2] 108% | [3] 97.4% | [4] 103% | [5] 83.3% | [6] 98.9% | [7] 117% | [8] 92.9% | [9] 123%

O=C1c2cccc3c(N4CCN(c5ccccc5)CC4)ccc(c23)C(=O)N1c1cccc(-c2nn(-c3ccccc3)cc2-c2nc3ccccc3s2)c1
inactive: [1] 114% | [2] 126% | [3] 106% | [4] 98% | [5] 81.2% | [6] 101% | [7] 115% | [8] 104% | [9] 96.9%

COc1ccc(-c2cc(C(=O)Oc3ccc(C=O)cc3OC)nn2-c2ccc(S(C)(=O)=O)cc2)cc1
inactive: [1] 92.2% | [2] 105% | [3] 98.3% | [4] 109% | [5] 84.5% | [6] 98.3% | [7] 116% | [8] 103% | [9] 107%

COc1ccc(Nc2ncnc3sc4c(c23)CCN(Cc2ccccc2)C4)cc1
inactive: [1] 27.3% | [2] 38.8% | [3] 82.1% | [4] 99.8% | [5] 53.4% | [6] 86.4% | [7] 105% | [8] 82.1% | [9] 56.6%

Cn1cc(-c2cc(N)n3nc(-c4c[nH]c5ccc(Cl)cc45)cc3n2)c2cc(Br)cnc21
active: [1] -50% | [2] -16.1% | [3] -80.8% | [4] -79.1% | [5] -59.8% | [6] -74.3% | [7] -99% | [8] -68.8% | [9] -93.6%

COc1cccc2nc(Nc3cccc(NC(=O)c4ccc(CN5CCN(C)CC5)c(C(F)(F)F)c4)c3)ccc12
active: [1] -75.9% | [2] -93.7% | [3] -98.1% | [4] -92.8% | [5] -79.2% | [6] -66.9% | [7] -96.8% | [8] -51.1% | [9] -97.2%

COc1sc(/C=N/NC(=O)c2[nH]c3ccc(Br)cc3c2-c2ccccc2)cc1Cl
active: [2] -35.2% | [3] -10.1% | [4] -33.8% | [5] -26.6% | [6] -43.5% | [7] -30.8% | [8] -16.1% | [9] -6.37%
inactive: [1] 54.3%

CC(C)(C)OC(=O)N1CCC2(CC1)Oc1ccccc1[C@H]1CC(c3ccc(Br)cc3)=NN12
inactive: [1] 37.1% | [2] 78.5% | [3] 81.6% | [4] 83% | [5] 59.9% | [6] 74.1% | [7] 85.6% | [8] 49.9% | [9] 67.7%

N#CC1=C(c2cccs2)Nc2c(c(-c3ccccc3)nn2-c2ccccc2)C12C(=O)Nc1ccc(Br)cc12 (configuration not stated)
active: [1] 1.8% | [2] -68.4% | [3] -40.1% | [4] -24.6% | [5] 7.23% | [6] -52.8% | [7] 6.28% | [8] -12.2% | [9] -31.9%

Nc1nn2c(-c3cc4ccccc4oc3=O)ccnc2c1N=Nc1ccccc1
active: [6] 6.75%
inactive: [1] 85.9% | [2] 29.5% | [3] 107% | [4] 93% | [5] 52.7% | [7] 105% | [8] 92% | [9] 78.3%

Nc1nnc(-c2cncc(Br)c2)c(-c2c[nH]c3ccc(Br)cc23)n1
active: [3] -14.4% | [9] -4.92%
inactive: [1] 26.1% | [2] 47.4% | [4] 28.1% | [5] 50.4% | [6] 22.9% | [7] 74.7% | [8] 41.4%

COC(=O)c1cc(C(=O)C(C)(C)C)n2c3ccccc3c3ccccc3c12
inactive: [1] 47.1% | [2] 111% | [3] 105% | [4] 101% | [5] 86.2% | [6] 88.4% | [7] 124% | [8] 79.5% | [9] 88.3%

COc1cc(C2CC(c3ccc(S(=O)(=O)NCCNc4nc(N(C)C)nc(N5CCOCC5)n4)cc3)=Nc3c(N)nc(N)nc3N2)cc(OC)c1OC (configuration not stated)
inactive: [1] 95% | [2] 95.2% | [3] 104% | [4] 99% | [5] 95.1% | [6] 90% | [7] 109% | [8] 100% | [9] 95.4%
